Compounds without any hit were thinned out: in the full panel of roughly 83,000, 20% have a hit.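 Note: values are percent growth. 100 is the growth of untreated cells, values between 100 and 0 indicate rising inhibition; between -100 and 0 indicates cell death.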 Activity calls are given as the source filed them. How the source made its calls: active means growth percent below 10; inactive means the rest.
Experiments:
Assay in all cases: NCI-60 one-dose screen, 48 h (100 = growth as untreated, 0 = no growth, -100 = all killed)
SK-MEL-2 melanoma = conditions: 10 µM unless noted
EKVX NSCLC = conditions: 10 µM unless noted
SN12C renal = conditions: 10 µM unless noted
UO-31 renal = conditions: 10 µM unless noted
ACHN renal = conditions: 10 µM unless noted
CAKI-1 renal = conditions: 10 µM unless noted
A498 renal = conditions: 10 µM unless noted
CCRF-CEM leukemia = conditions: 10 µM unless noted
MOLT-4 leukemia = conditions: 10 µM unless noted
OVCAR-8 ovarian = conditions: 10 µM unless noted
OVCAR-5 ovarian = conditions: 10 µM unless noted
OVCAR-4 ovarian = conditions: 10 µM unless noted
IGROV1 ovarian = conditions: 10 µM unless noted
OVCAR-3 ovarian = conditions: 10 µM unless noted
HS 578T breast = conditions: 10 µM unless noted
NCI/ADR-RES ovarian = conditions: 10 µM unless noted
TK-10 renal = conditions: 10 µM unless noted
SR leukemia = conditions: 10 µM unless noted
RPMI-8226 leukemia = conditions: 10 µM
SK-OV-3 ovarian = conditions: 10 µM

Measured: growth

O=c1[nH]c(=O)n(Cc2ccc(F)cc2)cc1F
inactive: SK-MEL-2 melanoma 111% [50 µM] | EKVX NSCLC 105% [50 µM] | SN12C renal 99.8% [50 µM] | UO-31 renal 89.4% [50 µM] | ACHN renal 105% [50 µM] | CAKI-1 renal 95.3% [50 µM] | A498 renal 92.1% [50 µM] | CCRF-CEM leukemia 104% [50 µM] | MOLT-4 leukemia 96% [50 µM] | OVCAR-8 ovarian 94.2% [50 µM] | OVCAR-5 ovarian 104% [50 µM] | OVCAR-4 ovarian 108% [50 µM] | IGROV1 ovarian 108% [50 µM] | OVCAR-3 ovarian 116% [50 µM] | HS 578T breast 104% [50 µM] | NCI/ADR-RES ovarian 113% [50 µM]

CN1CCN(CCCn2c3c(sc4ncccc43)c(=O)n3nnc(-c4ccccc4)c23)CC1
inactive: SK-MEL-2 melanoma 99.3% | EKVX NSCLC 97.2% | SN12C renal 75.2% | CAKI-1 renal 97.7% | A498 renal 150% | RPMI-8226 leukemia 72.5% | OVCAR-5 ovarian 119%
active: UO-31 renal -90.8% | TK-10 renal -73.3% | CCRF-CEM leukemia -20.6% | MOLT-4 leukemia -35% | SR leukemia -25.2% | OVCAR-8 ovarian -48.2% | OVCAR-3 ovarian -83.1% | NCI/ADR-RES ovarian -28.4%

N#C/C(=C\c1ccc[nH]1)c1cc2ccccc2[nH]1
inactive: SK-MEL-2 melanoma 65.9% | EKVX NSCLC 37.4% | SN12C renal 72.3% | UO-31 renal 55% | ACHN renal 69.7% | CAKI-1 renal 52.4% | A498 renal 69.2% | CCRF-CEM leukemia 52% | MOLT-4 leukemia 62.9% | SR leukemia 68.3% | OVCAR-8 ovarian 74.9% | OVCAR-5 ovarian 82.4% | OVCAR-4 ovarian 24.1% | IGROV1 ovarian 59.2% | OVCAR-3 ovarian 81.1% | HS 578T breast 87.5% | NCI/ADR-RES ovarian 76.9%

COc1cc(/C=C/c2cc(/C=C/c3ccc(O)c(OC)c3)n(-c3ccccc3)n2)ccc1O
active: SK-MEL-2 melanoma -48.1% | EKVX NSCLC -38.8% | SN12C renal -3.11% | TK-10 renal 6.18% | ACHN renal 2.77% | CAKI-1 renal -60.4% | A498 renal -25.2% | CCRF-CEM leukemia -5.12% | MOLT-4 leukemia -39.9% | SR leukemia -13.9% | RPMI-8226 leukemia -33.6% | OVCAR-8 ovarian -13.1% | OVCAR-5 ovarian -7.74% | OVCAR-4 ovarian 4.49% | SK-OV-3 ovarian -53.1% | IGROV1 ovarian -21.2% | OVCAR-3 ovarian -46.9% | HS 578T breast -13% | NCI/ADR-RES ovarian 3.18%

COc1ccc2c(c1)c(=O)oc1c(C)c(OCC(C)=O)ccc12
active: EKVX NSCLC 4.14%
inactive: SK-MEL-2 melanoma 115% | SN12C renal 94% | TK-10 renal 82.7% | ACHN renal 97.2% | CAKI-1 renal 92.1% | A498 renal 90% | CCRF-CEM leukemia 99.7% | MOLT-4 leukemia 92.9% | SR leukemia 116% | RPMI-8226 leukemia 92.6% | OVCAR-8 ovarian 96.3% | OVCAR-5 ovarian 86.9% | OVCAR-4 ovarian 93.6% | SK-OV-3 ovarian 110% | IGROV1 ovarian 111% | OVCAR-3 ovarian 109% | HS 578T breast 33.6% | NCI/ADR-RES ovarian 97.6%

Cc1nc2nc(C(F)(F)F)[nH]c2nc1C
inactive: SK-MEL-2 melanoma 115% | EKVX NSCLC 89.5% | SN12C renal 95.4% | TK-10 renal 104% | ACHN renal 110% | CAKI-1 renal 98.3% | A498 renal 98.7% | CCRF-CEM leukemia 93.3% | MOLT-4 leukemia 113% | RPMI-8226 leukemia 92.1% | OVCAR-8 ovarian 105% | OVCAR-5 ovarian 115% | OVCAR-4 ovarian 97.7% | SK-OV-3 ovarian 98.5% | IGROV1 ovarian 117% | OVCAR-3 ovarian 116% | HS 578T breast 119% | NCI/ADR-RES ovarian 107%

CN(C)C(=S)SCN1C(=O)c2ccc([N+](=O)[O-])cc2S1(=O)=O
inactive: SK-MEL-2 melanoma 112% | EKVX NSCLC 93.7% | SN12C renal 93.1% | UO-31 renal 83.1% | TK-10 renal 108% | CAKI-1 renal 96% | A498 renal 92.6% | CCRF-CEM leukemia 50.6% | MOLT-4 leukemia 91.6% | SR leukemia 75.8% | RPMI-8226 leukemia 116% | OVCAR-8 ovarian 98.5% | OVCAR-4 ovarian 103% | SK-OV-3 ovarian 107% | IGROV1 ovarian 104% | OVCAR-3 ovarian 99.3% | HS 578T breast 93% | NCI/ADR-RES ovarian 96.4%

Cc1c(C(=O)Nc2nc(-c3ccccc3)cs2)nnn1-c1ccccc1Br
inactive: SK-MEL-2 melanoma 40.1% [50 µM] | EKVX NSCLC 30.7% [50 µM] | SN12C renal 50.9% [50 µM] | UO-31 renal 41.7% [50 µM] | ACHN renal 41.9% [50 µM] | CAKI-1 renal 33.7% [50 µM] | A498 renal 50.5% [50 µM] | CCRF-CEM leukemia 41.1% [50 µM] | MOLT-4 leukemia 17% [50 µM] | SR leukemia 17% [50 µM] | OVCAR-8 ovarian 40.1% [50 µM] | OVCAR-5 ovarian 77.4% [50 µM] | OVCAR-4 ovarian 19.6% [50 µM] | IGROV1 ovarian 68.3% [50 µM] | OVCAR-3 ovarian 57.3% [50 µM] | HS 578T breast 65.3% [50 µM] | NCI/ADR-RES ovarian 38.1% [50 µM]
